Screens as filed in PubChem.
ADAM17 inh: ADAM17 inhibitors, primary screen, biochemical, QFRET. 370,000 tested, 0.83% active. Disintegrin and metalloproteinase domain-containing protein 17 (Homo sapiens), P78536. recombinant ADAM17, EDANS/DABCYL FRET peptide cleavage. AID 720648, 2013. inhibition, % at 6.95 µM;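 active = inhibition above the mean of compounds lying between control limits plus 3 SD, set per campaign, cut at about 8.5% in these data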;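 note: 0% = DMSO-only wells as the low control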
sPLA2-III inh: human group III sPLA2 inhibitors, primary screen, biochemical, QFRET, BODIPY PC-A2 liposome substrate; Group 3 secretory phospholipase A2 (Homo sapiens), Q9NZ20; QFRET BODIPY PC-A2 liposome hydrolysis, fluorescence; inhibition, % at 12.2 µM; 370,000 tested, 0.56% active; AID 743126, 2013;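 active = inhibition above mean plus 3 SD of compounds lying within the high and low control bounds, cut at about 19% in these data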;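 note: 0% = median of test compound wells and 100% = no enzyme DMSO wells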
Target sequence (Q9NZ20 whole entry, looked up): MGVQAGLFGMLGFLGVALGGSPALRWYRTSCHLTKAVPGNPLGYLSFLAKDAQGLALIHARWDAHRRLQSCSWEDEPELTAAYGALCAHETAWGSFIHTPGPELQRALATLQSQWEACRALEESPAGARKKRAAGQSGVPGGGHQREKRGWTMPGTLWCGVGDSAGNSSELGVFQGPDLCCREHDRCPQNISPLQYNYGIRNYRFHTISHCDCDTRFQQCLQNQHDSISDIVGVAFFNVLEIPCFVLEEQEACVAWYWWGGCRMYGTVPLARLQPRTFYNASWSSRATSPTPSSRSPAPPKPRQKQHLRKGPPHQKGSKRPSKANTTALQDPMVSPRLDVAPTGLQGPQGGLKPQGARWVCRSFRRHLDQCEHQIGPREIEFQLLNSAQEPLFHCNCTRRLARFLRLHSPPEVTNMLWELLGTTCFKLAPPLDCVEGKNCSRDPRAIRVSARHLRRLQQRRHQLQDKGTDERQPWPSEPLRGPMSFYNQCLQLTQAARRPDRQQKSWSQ
KLK7 zymogen act: proKLK7 zymogen activators, primary screen, biochemical, fluorescence intensity; activation, % at 7 µM; purified proKLK7, EDANS-DABCYL substrate fluorescence; 100% is mature enzyme control, 0% vehicle; AID 652039, 2013; 370,000 tested, 0.9% active;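 active = activation above the mean of all tested compounds plus 3 SD, computed per campaign excluding outliers beyond control limits, cut at about 13% in these data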
CendR NRP1 mod: modulators of CendR peptide binding to NRP-1, primary screen, biochemical, fluorescence polarization, uHTS; Neuropilin-1 (Homo sapiens), O14786; FAM-RPARPAR peptide binding to NRP-1; inhibition, % at 25 µM; 360,000 tested, 0.85% active;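 active = inhibition or corrected inhibition above about 18%, plus a signal ratio from 0.5 to 1.5, limit read from the data, passing the limit was not always enough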
ADAM10 inh: human ADAM10 inhibitors, primary screen, biochemical, QFRET, HTS; recombinant ADAM10, EDANS/DABCYL FRET peptide cleavage, 3 h; inhibition, % at 7 µM; 370,000 tested, 0.62% active; AID 720582, 2013;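 active = inhibition above a per-campaign cutoff equal to the mean of compounds falling between control-based bounds plus 3 SD, cut at about 20% in these data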;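 note: 0% = DMSO wells while the 100% control is not disclosed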
ADAM10 counter: ADAM10 inhibitors, counter-screen for ADAM17 exosite inhibitor project, biochemical, FRET, human ADAM10. shares compounds with ADAM17 inh. recombinant ADAM10, EDANS/DABCYL FRET peptide cleavage, 3 h. inhibition, % at 6.95 µM. 2,900 tested, 47% active. AID 743256, 2014;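 active = mean inhibition over the triplicate runs exceeds the activity threshold set in the earlier primary screen, cut at about 20% in these data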;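 note: 0% = DMSO wells and 100% = marimastat wells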
ADAM17 confirm: ADAM17 inhibitors, hit retest, confirmation, biochemical, QFRET peptide cleavage | inhibition, % at 6.95 µM | 2,900 tested, 65% active | shares compounds with ADAM17 inh | AID 743257, 2014 | recombinant ADAM17, EDANS/DABCYL QFRET peptide cleavage;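 active = mean inhibition across replicates above the hit cutoff set in the primary screen, cut at about 8.5% in these data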;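 note: 0% = DMSO wells and 100% = marimastat wells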
Numbers without * were called inactive. This is a sample that favours compounds with a hit; in the whole collection about 3.4% have one here.

`CC(=O)c1cc(-c2ccc(Oc3ccccc3)cc2)c(=O)n2c1CCC2` gave ADAM17 inh -7.4, sPLA2-III inh -5.6, KLK7 zymogen act 0.2 and ADAM10 inh -6.3.
O=C(NCC1CC1(Cl)Cl)Nc1ccc(Cl)c(Cl)c1 (centres undefined) was read as ADAM17 inh 9.5*, sPLA2-III inh -15.6, KLK7 zymogen act 0.3, CendR NRP1 mod -4.8, ADAM10 inh 14.1, ADAM10 counter 32.3* and ADAM17 confirm 14.7*.
For Cc1ccc(C)c(S(=O)(=O)N(C)Cc2cccs2)c1 the results were ADAM17 inh 8.8*, sPLA2-III inh -12.4, KLK7 zymogen act -0.3, CendR NRP1 mod 10.4, ADAM10 inh -0.8, ADAM10 counter 23.5* and ADAM17 confirm 12.3*.
`CCOC(=O)C1=CCN(S(=O)(=O)c2ccccc2C)C1c1ccc(Cl)c(Cl)c1` (centres undefined) gave ADAM17 inh 12.9*, sPLA2-III inh -2.5, KLK7 zymogen act 1.0, CendR NRP1 mod 7.5, ADAM10 inh 16.3, ADAM10 counter 11.2 and ADAM17 confirm 7.4.
Cc1ccc(S(=O)(=O)NCC(=O)OCC(=O)NCc2ccc3c(c2)OCO3)cc1 was read as ADAM17 inh -2.7, sPLA2-III inh 1.2, KLK7 zymogen act 0.2, CendR NRP1 mod -7.8 and ADAM10 inh -5.8.
For CCOC1OC2C(CO)OC(n3cnc4c(N)ncnc43)C2O1 (centres undefined) the results were ADAM17 inh 2.2, sPLA2-III inh 14.6, KLK7 zymogen act -0.3, CendR NRP1 mod 2.1 and ADAM10 inh -17.6.
Screening O=C(C1CCC1)N1CCc2cc(S(=O)(=O)C3CCN(Cc4ccc(F)cc4)CC3)ccc21 returned ADAM17 inh -3.4, sPLA2-III inh 10.5, KLK7 zymogen act -0.2 and ADAM10 inh 0.1.
`O=S1(=O)c2c(cccc2N2CCSCC2)Oc2ccccc2CN1Cc1cn(Cc2ccc(Cl)cc2)nn1` gave ADAM17 inh 4.5, sPLA2-III inh -2.4, KLK7 zymogen act -3.1 and ADAM10 inh 7.2.
COc1cc(N2C[C@@]3(O)CC[C@@H](O)[C@@H](OC)[C@@H]3[C@@](C)(O)[C@@H]2CC=C(C)C)cc(OC)c1OC was read as ADAM17 inh -5.5, sPLA2-III inh 10.1, KLK7 zymogen act -0.2 and ADAM10 inh -6.3.
`Cc1cccc(NS(=O)(=O)c2ccc3c(c2)Cc2cc(S(=O)(=O)Nc4cccc(C)c4C)ccc2-3)c1C` gave ADAM17 inh 10.6*, sPLA2-III inh -13.7, KLK7 zymogen act -0.4, CendR NRP1 mod -5.7, ADAM10 inh 18.4, ADAM10 counter 13.1 and ADAM17 confirm 10.3*.
`C[C@H]1[C@@H]2C[C@@]3(O[C@H](c4ccc(C(F)(F)F)cc4)N=C3C[C@@H]1c1ccccc1)N(Cc1ccncc1)C2=O` gave ADAM17 inh -2.8, sPLA2-III inh 1.7, KLK7 zymogen act -0.1 and ADAM10 inh -7.1.
For O=S(=O)(NCC(Nc1ccccc1)c1ccccc1)c1ccc(Cl)cc1 (centres undefined) the results were ADAM17 inh 9.0*, sPLA2-III inh -26.6, KLK7 zymogen act -0.1, CendR NRP1 mod -2.9, ADAM10 inh 14.5, ADAM10 counter 35.6* and ADAM17 confirm 20.6*.
`COc1ccc(CCNC(=O)c2ccc3nc4cc(Cl)ccc4c(=O)n3c2)cc1OC` gave ADAM17 inh -67.4, sPLA2-III inh -11.6, KLK7 zymogen act -0.8, CendR NRP1 mod 0.7 and ADAM10 inh -178.1.
NC(CSC1(c2cccc3ccccc23)c2ccccc2-c2ccccc21)C(=O)O (centres undefined) was read as ADAM17 inh 10.1*, sPLA2-III inh 4.3, KLK7 zymogen act -1.3, CendR NRP1 mod -22.2, ADAM10 inh -7.1, ADAM10 counter 12.6 and ADAM17 confirm 10.2*.
